PERK inhibitor: blocks human PERK kinase; Q9NZJ5; CHO PERK-DD fusion, SEAP luminescence translation reporter; inhibition, % at 5.6 µM; 220,000 compounds, 0.17% hits;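 active means inhibition above the mean inhibition of all tested compounds plus 3 SD, set separately per screening campaign, cut at about 2.9% in these data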;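 further: PERK kinase domain activated by AP20187 dimerizer at 100 nM; 0% = DMSO with dimerizer and 100% = rapamycin at 8.4 µM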
M18AAP inhibitor: PfM18AAP enzyme inhibition; recombinant PfM18AAP, H-Glu-NHMec fluorogenic cleavage; inhibition, % at 7.35 µM; 290,000 compounds, 1.2% hits; AID 1822;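 active means inhibition above the campaign mean inhibition over all tested compounds plus 3 SD, cut at about 28% in these data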;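 further: 0% = plate median of test compound wells and 100% = 2 mM ZnCl2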
MLLE-PAM2 inh: blocks PAM2 peptide binding to the PABP1 MLLE domain; inhibition, % at 20 µM; 360,000 compounds, 0.36% hits; P11940; GST-MLLE / FITC-PAM2 fluorescence polarization; in the data active means inhibition above about 35%, passing the limit was not always enough;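 further: plate controls were DMSO wells with GST-MLLE for no effect and wells lacking GST-MLLE protein for full effect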
Target sequence (P11940 whole entry, looked up, the tested form may be a part): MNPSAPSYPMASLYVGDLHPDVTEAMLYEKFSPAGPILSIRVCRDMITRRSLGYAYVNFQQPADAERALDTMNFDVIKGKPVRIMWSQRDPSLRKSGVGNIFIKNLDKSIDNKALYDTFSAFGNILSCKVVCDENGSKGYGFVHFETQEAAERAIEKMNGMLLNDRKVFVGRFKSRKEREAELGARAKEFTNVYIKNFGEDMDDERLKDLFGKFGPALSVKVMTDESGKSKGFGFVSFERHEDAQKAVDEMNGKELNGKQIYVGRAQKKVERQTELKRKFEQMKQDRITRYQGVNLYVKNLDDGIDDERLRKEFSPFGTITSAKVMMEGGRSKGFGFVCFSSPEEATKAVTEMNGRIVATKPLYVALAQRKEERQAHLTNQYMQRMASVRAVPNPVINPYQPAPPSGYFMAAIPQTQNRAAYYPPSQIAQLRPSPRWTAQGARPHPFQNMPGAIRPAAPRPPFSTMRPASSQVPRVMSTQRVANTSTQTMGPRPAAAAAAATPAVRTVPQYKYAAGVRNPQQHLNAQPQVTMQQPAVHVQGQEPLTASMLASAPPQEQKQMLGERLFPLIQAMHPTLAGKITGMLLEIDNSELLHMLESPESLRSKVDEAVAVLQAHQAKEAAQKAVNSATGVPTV
PABP polyA inh: PABP-poly(A) binding inhibition. P11940. PABP-poly(A) RNA binding, fluorescence polarization. inhibition, % at 35 µM. 290,000 compounds, 1% hits. AID 2014;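 further: calls also rest on retests at 20 µM and on dose response follow-up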
eIF4H inh: inhibitors of RNA binding by human eIF4H; inhibition, % at 35 µM; eIF4H fluorescence polarization binding assay; 290,000 compounds, 0.94% hits; AID 2012;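 further: calls also rest on retests at 20 µM and on dose response follow-up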
eIF4E-4G inh: blocks eIF4E binding to eIF4G; P63073+Q04637; TR-FRET eIF4E-eIF4GI(517-606) binding, 2 h; inhibition, % at 21.7 µM; 220,000 compounds, 0.37% hits;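 active means inhibition above about 30%, limit read from the data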;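 further: 0% = full FRET control wells and 100% = background wells lacking eIF4GI fragment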
* hit, by the source's call; ? = inconclusive; . = not tested or not shown; + = active, no number; [ ] = dose if it differs, or a comment. Only some compounds are listed: those with a hit (about 2.4% of all), similar ones and a draw of the others. Unless noted, how the calls were made is not given here.

SMILES | PERK inhibitor | M18AAP inhibitor | MLLE-PAM2 inh | PABP polyA inh | eIF4H inh | eIF4E-4G inh
Cc1ccc(C(=O)NC2CCCCNC2=O)cc1 (centres undefined) | 0.6 | -10.9 | 6.3 | 0.5 | -6.5 | 90.1*
N#CC(C#SN)=C1CCCCC1 | 0.9 | 29.5* | 29.6 | -3.0 | -4.1 | -2.1
CCC(C)NC(=O)c1cc(Sc2nnc(C)s2)nc2ccccc12 (centres undefined) | -0.8 | -2.3 | . | -2.8 | -4.9 | 1.1
O=C(/C=C/c1ccc(-c2ccccc2[N+](=O)[O-])o1)c1ccco1 | 0.6 | 19.3 | 52.0* | 16.8 | 69.2 | 5.2
CC1(C)CC(=O)C=C(Nc2cccc(F)c2)C1 | . | -0.1 | 8.9 | -7.4 | -13.0 | .
CCCCn1c(-c2cccnc2)nc2cc3[nH]c(=O)c(C(C)C)nc3cc21 | . | 7.9 | -30.3 | 36.1* | 76.0 | .
CCOCCCn1c(=S)[nH]c2cc(C(=O)NCCc3ccc(OC)c(OC)c3)ccc2c1=O | . | -3.4 | -80.1 | 0.7 | 13.8 | .
COc1ccc2oc(=Nc3cc(F)ccc3F)c(C(N)=O)cc2c1 | 1.2 | 0.7 | 12.4 | 72.8* | + | -8.0
COc1ccc(C2Nc3cccc4cccc(c34)N2)cc1 | 0.5 | 4.0 | -5.0 | 31.4 | 43.0 | 2.7
Cn1cc(Br)c(-c2cccc(NC(=O)CCCC(=O)O)c2)n1 | 0.9 | 3.1 | -10.2 | 3.3 | -3.0 | 3.1
COc1ccc(CC(=O)N/N=C/c2ccc(-c3cccc(C(=O)O)c3)o2)cc1OC | 1.2 | 6.9 | 13.4 | 52.6* | 81.4* | -1.4
CCOC(=O)C1CCCN(C(=O)c2ccc3c(=O)n(Cc4ccccc4OC)c(=S)[nH]c3c2)C1 (centres undefined) | . | -2.8 | -52.0 | -4.6 | -3.9 | .
O=C(O)C/C(=C\c1ccc2c(c1)OCO2)c1nc2ccccc2s1 | . | 9.3 | -11.2 | 7.9 | 5.0 | .
CN(Cc1ccc(F)cc1)C(=O)c1ccc(NC(=O)CC2SC(N3CCCC3)=NC2=O)cc1 (centres undefined) | . | . | -1.0 | . | . | .
O=C(Cn1cc2c(n1)CCCC2)NCC1CCCO1 (centres undefined) | 3.2* | 4.9 | 4.0 | 0.5 | 5.4 | -3.7
Cc1ccc(SC[C@H](C)CN2CC[C@H](C)CCC2=O)cc1 | . | 4.5 | 0.9 | 12.5 | -1.3 | .
C[C@H](NC(=O)OC(C)(C)C)C(=O)N/N=C/c1ccc2nccnc2c1 | 0.8 | -7.2 | -4.7 | 6.5 | -11.1 | 1.0
N#Cc1ccc(Nc2ccccc2)c(N)c1 | 1.2 | -9.7 | -11.3 | 5.5 | -1.3 | 7.5
COC(=O)c1ccc(COc2ccc(/C=N/Nc3cccc(C(=O)O)c3)cc2)cc1 | 2.2 | 20.5 | 5.7 | 54.3* | 75.3* | 4.9
O=C(N/N=C/c1ccccc1O)c1cc(=O)[nH]c2ccccc12 | 0.3 | 9.1 | . | -1.5 | 20.1 | 39.6*[fluorescence artefact?]
CS(=O)(=O)NN1C(=O)c2ccccc2NC1c1cccs1 (centres undefined) | 1.2 | 2.2 | 10.0 | 6.7 | 3.3 | 6.3
CC(C)NC(=O)Nc1ccc2c(c1)C(=O)N([C@H](C)CO)C[C@H](C)[C@@H](CN(C)C(=O)NC(C)C)O2 | . | . | 7.5 | . | . | .
O=C(COc1ccccc1)NC(=S)Nc1cccc2c(O)cccc12 | . | . | 20.7 | . | . | .
COc1ccc(CCNC(=O)c2ccc3c(=O)n(Cc4ccco4)c(=S)[nH]c3c2)cc1OC | 0.6 | 3.3 | -28.8 | 22.3* | 72.8* | -12.8
CCCN1CCC(=NNC(=O)c2ccc(Br)o2)CC1 | -0.2 | -2.6 | 9.4 | -8.6 | 1.5 | 39.3*
SMILES | PERK inhibitor | M18AAP inhibitor | MLLE-PAM2 inh | PABP polyA inh | eIF4H inh | eIF4E-4G inh
O=[N+]([O-])c1cccc(NC(=S)Nc2nc(-c3ccccc3Cl)cs2)c1 | . | 5.8 | 42.4* | -3.1 | 13.6 | .
O=c1c2ccccc2c(C=NCc2ccccn2)c(O)n1-c1ccccc1 | -0.8 | 2.5 | -12.7 | 3.8* | 90.2* | -1.6
COc1ccc(N2CCN(CCS(=O)(=O)c3cc(Cl)ccc3Cl)CC2)cc1 | . | . | -4.1 | . | . | .
NS(=O)(=O)c1ccc(CCNC(=O)c2ccc(OCC3CCCO3)cc2)cc1 (centres undefined) | . | -6.2 | 6.4 | 10.1 | -4.2 | .
COc1ccc(C2C=C(c3ccc(Br)s3)Nc3ncnn32)cc1OC (centres undefined) | 0.9 | 36.1* | . | -7.8 | ? | -7.1
O=C(CC1Sc2ncnn2C1=O)Nc1ccc(Br)cc1 (centres undefined) | 1.4 | 37.3* | 22.6 | -15.2 | -3.7 | 0.0

Screening results as filed in PubChem.
